In PubChem BioAssay AID1159569 (Broad Institute, 2015) one finds outcome data, which are given here for eleven compounds.

Molecules are shown by their SMILES. Entries with a potency or affinity are not part of this list. Results filed as inconclusive are left out. Calls of active or inactive are those of the source. No rule for the calls is given here.

The nature of this assay: HepG2 cell cytotoxicity, dose response, cytotoxicity control, plate reader, dry powder samples (AID 1159569).

In the case of `COc1ccc2c3c([nH]c2c1)[C@H](CO)N(C(=O)C1CCOCC1)CC31CCN(Cc2nccs2)CC1`, the result was inactive. To `C[C@@H]1CN([C@H](C)CO)C(=O)c2cccc(NC(=O)c3nc4ccccc4s3)c2O[C@H]1CN(C)C(=O)Nc1ccc(C(F)(F)F)cc1` belongs “inactive”. To `O=C(c1ccc(F)cc1)N1CC(=O)N2[C@H](C1)[C@@H](c1ccc(-c3cccnc3)cc1)[C@@H]2CO` belongs “inactive”; to `C[C@@H]1CN([C@H](C)CO)C(=O)c2cccc(NC(=O)c3ccc(-c4nccs4)cc3)c2O[C@H]1CN(C)Cc1ccc(C(F)(F)F)cc1`, “inactive”. The value for `COc1ccc2c3c(n(C)c2c1)[C@@H](CO)N(C(=O)C1CC1)CC31CN(C(=O)Nc2cccc(F)c2)C1` was “inactive”; that for `CC(C)(C)S(=O)N1Cc2cc(C(=O)NCc3ccc4c(c3)OCO4)nc(-c3cccc(-c4cc5ccccc5o4)c3)c2[C@H]1CCO` (stereo partly specified) was “inactive”. With `O=C(Nc1ccccc1)N1CCCCN2[C@H](CO)[C@H](c3ccc(C#Cc4cccnc4)cc3)[C@@H]2C1`, the result was inactive. To `O=C(c1ccccc1F)N1CC(=O)N2[C@H](C1)[C@@H](c1ccc(-c3cccnc3)cc1)[C@@H]2CO` belongs “inactive”; to `COc1ccccc1NC(=O)Nc1ccc2c(c1)OC[C@@H](C)N(Cc1ccccc1Cl)C[C@@H](C)[C@H](OC)CN(C)C2=O`, “inactive”. Regarding `C[C@H]1CN([C@@H](C)CO)C(=O)Cc2cc(NC(=O)Nc3ccc(C(F)(F)F)cc3)ccc2O[C@@H]1CN(C)C(=O)Nc1ccc2c(c1)OCO2`, the outcome was inactive.

Take `CCCNC(=O)c1cc2c(c(-c3cccc(-c4cc5ccccc5o4)c3)n1)[C@H](CCO)N(C(=O)NC(C)C)C2`: the result was inactive.
